TAR Tat displ: TAR RNA-Tat peptide displacers, HIV-1, primary screen, biochemical, FRET, FAM/TAMRA-labeled Tat | HIV-1 TAR RNA, Tat peptide displacement FRET; active compounds read high | z-score (test concentration not listed) | hit rate 0.6% among 100,000; active means z-score of 3 or more in at least 2 runs
CDC25B CDK2 inh: primary biochemical HTRF screen for blockers of M-phase inducer phosphatase 2 binding to CDK2/cyclin A; HTRF CDC25B-CDK2/CyclinA binding, anti-His/anti-Flag; active compounds read high; z-score (test concentration not listed); hit rate 0.72% among 94,000; AID 1259370, 2018; in the data active means z-score above about 3.2
The depositor's hits bear a star; . = not tested or not shown; ! = not active in a repeat. A selection: hits, their analogues and other compounds. The true share with any hit is near 0.9%.

SMILES	TAR Tat displ	CDC25B CDK2 inh
CCN1C(=O)C2(c3ccccc31)C(C(=O)Nc1cccc(SC)c1)CC1CSCN12 (stereo not given)	20*	.
CCN1C(=O)c2cccc3c(S(=O)(=O)NC(Cc4ccccc4)C(=O)O)ccc1c23 (stereo not given)	1.1	-0.79
Nc1nccnc1C(=O)N/N=C/c1ccc(C(F)(F)F)cc1	.	-2.3
N#CC1=C2SCN(c3ccccc3F)CN2C(=O)CC1c1ccc(Br)cc1 (stereo not given)	-0.67	-2.4
Cc1ccc(Nc2nc(-c3ccc(O)c(O)c3)cs2)nc1	16*	-1.1
OCc1cnc(SCCc2ccccc2)n1Cc1ccccc1	0.81	.
N#CC1=C2SCN(c3ccccc3F)CN2C(=O)CC1c1c(F)cccc1Cl (stereo not given)	-2	-1.1
COc1ccc(C2CC(=O)N3CN(Cc4cccnc4)CSC3=C2C#N)cc1 (stereo not given)	1.2	-0.28
CCC[B-]1(CCC)OC(Nc2ccc3ccccc3c2)=Nc2scc[n+]21	.	4.2*
CC1CCN(C(=O)C2CCN(c3ccc(N4CCOCC4)nn3)CC2)CC1	0.53	.
CCc1ccc(Nc2c(-c3ccc(C(C)C)cc3)c(=O)c2=O)cc1	1.2	.
Cc1ccc(C)n1-c1ccc(O)c(C(=O)O)c1	33*	-0.09
O=c1[nH]nc2ccc(S(=O)(=O)Cc3ccc(Cl)cc3)nn12	1.4	1.3
Fc1ccccc1-c1ccc(-c2nn3c(-c4ccco4)nnc3s2)o1	20*	-0.12
CC(=O)N1N=C(CSc2nc(C)cc(C)n2)OC1/C(C)=C/c1ccccc1 (stereo not given)	4.2*	.
CCc1ccc(CN(C(=O)c2cc(-c3ccc(C)c(F)c3)on2)C2CCS(=O)(=O)C2)cc1 (stereo not given)	0.7	0.07
CCCN(CCC)c1nn2c(=O)c(C(=O)N3CCN(c4ccccn4)CC3)cnc2s1	1.1	.
O=C1c2ccccc2-c2onc3c(N4CCOCC4)cc(NC4CCCCC4)c1c23	0.24	-0.89
CC(C)(C)c1csc(NC(=O)CS(=O)(=O)c2ccc(F)cc2)n1	0.63	.
O=c1oc(-c2ccccc2)cc(Cl)c1Cl	1.2	14*
O=C(O)CCn1c(=O)c2cc3c(=O)n(CCC(=O)O)c(=O)c3cc2c1=O	.	-4.3
Nc1c(C(=O)Nc2ccc(F)cc2)sc2nc(-c3ccncc3)ccc12	11*	-0.18
CC(=O)NCCNC(=O)c1ccc(NC2=NC3CS(=O)(=O)CC3S2)cc1 (stereo not given)	11*	.
CCn1c(SCC(=O)Nc2ccccc2)nnc1-c1nonc1NC(C)=O	0.44	-1.9
Cn1c(=O)c2cn3c(c2n(C)c1=O)C(c1c(F)cccc1Cl)Nc1ccccc1-3 (stereo not given)	2.9	-0.29
SMILES	TAR Tat displ	CDC25B CDK2 inh
CC(C)C1=CC23CCC4C(C)(C(=O)O)CCCC4(C)C2CC1C1C(=O)N(c2cccc(C(=O)O)c2)C(=O)C13 (stereo not given)	.	-2.1
N#CC1=C2SCN(c3ccccc3F)CN2C(=O)CC1c1cccc(Br)c1 (stereo not given)	-1	2.7
CCOc1ccc(NC(=O)N2CCC3(CC2)Nc2cc(F)ccc2-n2cccc23)cc1	0.52	.
COc1ccc(CN2CSC3=C(C#N)C(c4cccs4)CC(=O)N3C2)cc1 (stereo not given)	-0.08	4*
O=C1c2ccccc2-c2onc3c(N4CCOCC4)cc(Nc4ccc5c(c4)OCCO5)c1c23	-6.2	1.7
N#CC1=C2SCN(Cc3ccccc3)CN2C(=O)CC1c1cccc2ccccc12 (stereo not given)	-0.85	0
COc1ccc(-c2noc(CNS(=O)(=O)c3ccc(F)cc3)n2)cc1	0.88	0.66
CC(C)CCN1CSC2=C(C#N)C(c3ccc(F)cc3)CC(=O)N2C1 (stereo not given)	-0.59	5*
Cc1ccc(S(=O)(=O)NC(=O)Nc2ncc3c(n2)CC(c2ccco2)CC3=O)cc1 (stereo not given)	2.8	8.3*
Cn1c(=O)n(Cc2ccccc2)c(=O)c2c1nc1n2CCN1c1ccc(F)cc1	1.6	.
CC(C)C[C@@H](C=O)NC(=O)[C@H](CC(C)C)NC(=O)[C@H](CC(C)C)NC(=O)OCc1ccccc1	3.9*!	.
O=C(O)c1cc(N2C(=O)C3CCCCC3C2=O)ccc1Cl (stereo not given)	1	.
Cc1cccn2c(=O)c3cc(C(=O)Nc4ccc(S(N)(=O)=O)cc4)n(C)c3nc12	43*	.
Cc1cc2c3c(C)n(C4CCCCC4)c(C)c3c(C)nn2c1	.	0.79
COc1ccc(OC)c2c(C)cc(N3CCN(S(=O)(=O)c4ccc(C)cc4)CC3)nc12	7.8*	-0.03
Cc1ccc(OCc2cc(=O)n3nc(-c4ccccc4)sc3n2)cc1C	4.5*	1.7
Cn1cc(S(=O)(=O)c2ccccc2)c(=O)c2cc(Cl)ccc21	2.4	-2
O=c1c(O[C@@H]2O[C@H](CO)[C@@H](O)[C@H](O)[C@H]2O)c(-c2ccc(O)c(O)c2)oc2cc(O)cc(O)c12	28*	.
O=C(Nc1ccc2c(c1)nc1n2CCN(C2CCCCC2)C1)NC1CCCCC1	-3	-1.3
CN1CCN(C(=O)C2Cc3ccccc3N2C(=O)c2ccccc2)CC1 (stereo not given)	1.2	.
COc1cc(NS(=O)(=O)c2cc3[nH]c4c(c3cc2C)C(=O)CCC4)cc(OC)c1	1.4	.
O=C(O)c1cc(N2C(=O)c3c(Cl)c(Cl)c(Cl)c(Cl)c3C2=O)ccc1Cl	.	8.6*
O=C(NCc1ccc(S(=O)(=O)N2CCOCC2)s1)C1CC(=O)N(c2ccccc2)C1 (stereo not given)	-0.74	.
CCOC(=O)C1CCN(c2ccc([N+](=O)[O-])s2)CC1	3.5*	.
Cc1cccc(-c2nnn3c2nc(NCc2ccco2)c2ccccc23)c1	7.8*	-1.8
SMILES	TAR Tat displ	CDC25B CDK2 inh
Cc1ccc(C2CC(=O)N3CN(CCC(C)C)CSC3=C2C#N)cc1 (stereo not given)	-2.1	5.2*
CC(C)NC(=O)c1cc2n(n1)CC(C)(C(=O)NC1CCCC1)N(C)C2=O (stereo not given)	-0.94	.
CCNC(=O)Cn1nc(C)c2nn(-c3ccc(Cl)cc3)c(C)c2c1=O	0.65	.
O=c1c(O)c(-c2ccccc2O)oc2cc(O)cc(O)c12	2.5	.
CCC(C)(C)Nc1c(-c2cc(C)c(C)cc2C)c(=O)c1=O	1	.
O=C(CCN1C(=O)/C(=C/c2ccc3c(c2)OCO3)SC1=S)Nc1nc(-c2ccccc2)cs1	.	-39
O=C(O)C1CCCN1c1ncc(Cl)cc1[N+](=O)[O-] (stereo not given)	-13	.
COc1ccc(Nc2cc(N3CCN(C)CC3)c3noc4c3c2C(=O)c2ccccc2-4)cc1	0.88	7.5*
COc1ccc(Nc2nc3c4ccccc4n(C(C)=O)c3s2)cn1	0.35	14*
Cc1ccc(-c2n[nH]c3c2cnc2cc4c(cc23)OCCO4)cc1	-0.73	.
Cc1ccc2[nH]cc(NC(=O)NCc3ccco3)c(=O)c2c1	0.09	0.15
CC(=O)N1CCOc2ccc(S(=O)(=O)N3CCC(C(=O)NC4CCC(C)CC4)CC3)cc21 (stereo not given)	3.6	.
Cc1cc(N2CCCC2)n2nc(C)c(-c3ccc(F)cc3)c2n1	-0.1	-1.5

Screening results (PubChem)
